Assay outcomes: PubChem BioAssay, Broad Institute
The list is not random: actives were taken first. Their share in the collection is about 4%.
ERAP1 inh: inhibitors of human ERAP1 aminopeptidase; Q9NZ08; recombinant ERAP1, Leu-AMC fluorescence, 60 min; inhibition, % at 10.7 µM; 340,000 compounds, 0.15% hits; AID 652197;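 active = mean replicate inhibition of at least 30%, or all replicates individually reaching that 30% level; inactive = mean below 30% and not every replicate reaching it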;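 note: 0% = neutral control wells and 100% = L-leucinethiol positive control wells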
FGF22 binding: shifts melting point of recombinant human FGF22; Q9HCT0; recombinant FGF22 thermal shift, SYPRO orange fluorescence; percent of sucrose octasulfate shift, DMSO zero; activity (Tm shift, normalised), % at 9.99 µM; 340,000 compounds, 1.5% hits;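 active = mean Tm shift, scaled 0 neutral to 100 positive control, at about 1.3% or above, every replicate too, limit read from the data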
Target sequence (Q9HCT0 whole entry, looked up): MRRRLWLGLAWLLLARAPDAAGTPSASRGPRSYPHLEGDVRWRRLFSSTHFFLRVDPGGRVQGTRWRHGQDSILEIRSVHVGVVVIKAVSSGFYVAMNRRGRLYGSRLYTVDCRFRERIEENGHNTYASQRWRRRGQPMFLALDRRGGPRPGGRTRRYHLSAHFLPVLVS
MLL AF4-AF9 inh: inhibitors of human MLL-AF4/AF9 interaction | P42568 | AlphaScreen, biotin-AF4 peptide binding to FLAG-AF9 | inhibition, % at 10 µM | 350,000 compounds, 0.47% hits | AID 651704;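 active = every replicate reaching a set inhibition limit, whatever the replicate mean, cut at about 25% in these data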;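 note: 0% = plate neutral control median and 100% = total signal loss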
DENV2 CPE: inhibitors of DENV2 cytopathic effect; CPE inhibition, % at 9.99 µM; AID 651640; DENV2-infected cells, cytopathic effect rescue, plate reader; 350,000 compounds, 1.7% hits; in the data active = CPE inhibition above about 20%, passing the limit was not always enough; tested in BHK-21 cells;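 note: 0% = median of neutral control wells and 100% = median of positive control wells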
RAD52 inh: blocks human RAD52 DNA annealing; 360,000 compounds, 0.46% hits; inhibition, % at 18.7 µM; P43351; recombinant RAD52 DNA annealing, FRET fluorescence;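 active = every replicate showing at least 50% inhibition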
Target sequence (P43351 whole entry, looked up): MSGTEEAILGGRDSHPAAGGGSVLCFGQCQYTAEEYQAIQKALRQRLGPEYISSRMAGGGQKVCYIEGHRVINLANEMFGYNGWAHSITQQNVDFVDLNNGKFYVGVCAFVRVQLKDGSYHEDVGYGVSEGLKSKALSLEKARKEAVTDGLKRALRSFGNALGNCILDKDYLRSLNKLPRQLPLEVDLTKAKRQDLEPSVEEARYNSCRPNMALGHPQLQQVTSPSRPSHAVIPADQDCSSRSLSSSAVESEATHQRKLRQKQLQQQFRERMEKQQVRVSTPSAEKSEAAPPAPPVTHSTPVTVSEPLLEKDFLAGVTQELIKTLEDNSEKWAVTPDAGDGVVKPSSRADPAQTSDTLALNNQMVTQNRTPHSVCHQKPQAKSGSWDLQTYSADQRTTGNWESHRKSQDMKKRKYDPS
An asterisk follows results filed as active.

`Cc1cc(=O)oc2c(CN3CCN(CCO)CC3)c(O)ccc12` gave ERAP1 inh 40*, FGF22 binding 0, MLL AF4-AF9 inh -3, DENV2 CPE 10 and RAD52 inh -3.
COc1ccc(CN2CCNC(=O)C2CC(=O)NCC2CCOCC2)c(C)c1C (centres undefined) was read as ERAP1 inh -4, FGF22 binding 0, MLL AF4-AF9 inh 1, DENV2 CPE 89* and RAD52 inh 6.
Screening COc1ccc(CN(C)C[C@H]2OCCCC[C@H](C)Oc3ccc(NS(=O)(=O)c4cn(C)cn4)cc3C(=O)N([C@H](C)CO)C[C@@H]2C)cc1 returned ERAP1 inh -7, FGF22 binding 0, MLL AF4-AF9 inh -1, DENV2 CPE -6 and RAD52 inh 12.
For CCC(=O)N1CC[C@@H]2[C@H](CO)Nc3ccc(-c4cccc(C#N)c4)cc3[C@@H]21 the results were FGF22 binding 0 and DENV2 CPE 137*.
For COCC#Cc1ccc2c(c1)O[C@@H](CN(C)Cc1ccc(F)cc1)[C@H](C)CN([C@@H](C)CO)S2(=O)=O the results were ERAP1 inh -1, FGF22 binding 0, MLL AF4-AF9 inh 2, DENV2 CPE -8 and RAD52 inh -13.
O=C(Nc1ccc2c(c1)OCO2)N[C@@H]1CC[C@H](CCNC(=O)C2CCOCC2)O[C@H]1CO was read as ERAP1 inh -1, FGF22 binding 0, MLL AF4-AF9 inh -1, DENV2 CPE 7 and RAD52 inh -2.
OCC1OC(n2cnc3c(SCc4ccccc4)ncnc32)C(O)C1O (centres undefined) was read as ERAP1 inh 2, FGF22 binding 0, MLL AF4-AF9 inh 4, DENV2 CPE 75* and RAD52 inh 4.
CCCN(C)C[C@H]1Oc2ncc(C#Cc3ccccc3OC)cc2C(=O)N([C@H](C)CO)C[C@H]1C was read as ERAP1 inh 1, FGF22 binding 0, MLL AF4-AF9 inh 4, DENV2 CPE -3 and RAD52 inh 29.
For Fc1ccccc1NC(=S)Nn1cnnc1 the results were ERAP1 inh -1, FGF22 binding 0, MLL AF4-AF9 inh -4, DENV2 CPE 44* and RAD52 inh -8.
`Cc1ccc(-c2cn3c(n2)SCC3)cc1` gave ERAP1 inh 7, FGF22 binding 0, MLL AF4-AF9 inh 0, DENV2 CPE -2 and RAD52 inh -28.
For OCCCNC(=S)Nc1ccc(Oc2ccccc2)cc1 the results were ERAP1 inh 4, FGF22 binding 44*, MLL AF4-AF9 inh 7, DENV2 CPE 6 and RAD52 inh -2.
`COc1cccc(CN2[C@@H]3CNC[C@H]2C3c2ccc(-c3cccc(C#N)c3)cc2)c1` (some centres undefined) gave ERAP1 inh -3, MLL AF4-AF9 inh -7, DENV2 CPE inconclusive and RAD52 inh 24.
Screening COc1ccccc1-c1cncc(NC(C)=O)n1 returned ERAP1 inh -2, FGF22 binding 0, MLL AF4-AF9 inh -8, DENV2 CPE 27* and RAD52 inh -19.
Screening CC(C)c1ccc(OCc2cccc(C(=O)N/N=C/c3cccnc3)c2)cc1 returned ERAP1 inh 0, FGF22 binding 28*, MLL AF4-AF9 inh 14, DENV2 CPE 6 and RAD52 inh -12.
Screening CC(=O)Nc1ccc(-c2ccnc3c2CC(C(=O)Nc2ccccc2)O3)cc1 (centres undefined) returned ERAP1 inh 1, FGF22 binding 0, MLL AF4-AF9 inh 0, DENV2 CPE 56* and RAD52 inh -13.
Clc1ccc2nc(C3CCCCC3)c(CC3CCCCC3)n2c1 was read as ERAP1 inh 0, FGF22 binding 0, MLL AF4-AF9 inh -9, DENV2 CPE 38* and RAD52 inh -18.
For CCCC(=O)Nc1ccc2c(c1)C(=O)N(C)[C@H]1CC[C@@H](CC(=O)NCC3CCCCC3)O[C@@H]1CO2 the results were ERAP1 inh -3, FGF22 binding 0, MLL AF4-AF9 inh 1, DENV2 CPE -11 and RAD52 inh -3.
`C/C(N)=C(/C#N)C(=O)CSc1nnc(Nc2cccc(C)c2C)s1` gave ERAP1 inh -1, FGF22 binding 0, MLL AF4-AF9 inh 0, DENV2 CPE 5 and RAD52 inh -9.
`COc1cccc(Nc2nc3ccc(OC)cc3s2)c1` gave ERAP1 inh -2, FGF22 binding 0, MLL AF4-AF9 inh 6, DENV2 CPE -7 and RAD52 inh 11.
For O=C(C1CC1)N1CC(=O)N2[C@@H](CO)[C@H](c3ccc(C#CCc4ccccc4)cc3)[C@@H]2C1 the results were ERAP1 inh 0, MLL AF4-AF9 inh 0, DENV2 CPE 45* and RAD52 inh 6.
For CN1c2ccc(C3=CCCCC3)cc2[C@H]2[C@H](CCN2C(=O)C2CCCCC2)[C@@H]1CO the results were ERAP1 inh 0, MLL AF4-AF9 inh 30*, DENV2 CPE -6 and RAD52 inh 22.
Screening CCN1/C(=C\C=C(C(C)=O)C(C)=O)Sc2ccccc21 returned ERAP1 inh 9, FGF22 binding 1, MLL AF4-AF9 inh 6, DENV2 CPE -5 and RAD52 inh -242.
`COc1ccc(CN(C)CC(=O)Nc2c(C)cccc2C)c(OC)c1` gave ERAP1 inh 5, FGF22 binding 43*, MLL AF4-AF9 inh -1, DENV2 CPE -2 and RAD52 inh -9.
Screening O=C(NC1Cc2ccccc2C1)[C@H]1[C@H](CO)[C@H]2Cn3c(ccc(-c4ccccc4)c3=O)[C@@H]1N2 returned ERAP1 inh 4, FGF22 binding 0, MLL AF4-AF9 inh 3, DENV2 CPE inconclusive and RAD52 inh -5.
For CCC(=O)N1CCN(c2ccc(NC(=O)c3ccc(Br)o3)cc2)CC1 the results were ERAP1 inh -1, FGF22 binding 44*, MLL AF4-AF9 inh 1, DENV2 CPE -2 and RAD52 inh 1.
COc1ccc(NC(=O)C(OC(=O)c2ccccc2)c2cccs2)cc1 (centres undefined) was read as ERAP1 inh 2, FGF22 binding 0, MLL AF4-AF9 inh 1, DENV2 CPE -3 and RAD52 inh 2.
Screening CN(C(=O)C1Cc2c(-c3ccc(Cl)cc3)ccnc2O1)c1ccccc1 (centres undefined) returned ERAP1 inh 2, FGF22 binding 25*, MLL AF4-AF9 inh 0, DENV2 CPE -8 and RAD52 inh 5.
Screening CO[C@H](CN(C)C(=O)c1ccccc1F)[C@H](C)CN([C@H](C)CO)S(=O)(=O)c1ccccc1 returned ERAP1 inh -1, FGF22 binding 1, MLL AF4-AF9 inh -28, DENV2 CPE 0 and RAD52 inh 5.
O=c1c2cc(Br)ccc2[nH]c(=S)n1Cc1ccccc1 was read as ERAP1 inh -1, FGF22 binding 0, MLL AF4-AF9 inh -1, DENV2 CPE 0 and RAD52 inh -8.
